From the supplement of paper PMC6555819

Legend:
Assay in all cases: PBM binding z-score (relative to random genomic background probes); higher = stronger binding; sequences stand for … in GC…GCGATTGACAGCGTAGAATGAAGG
[1] = test system: FXR:RXRa (NR concentration 270 nM, RXRa partner concentration 90 nM)
How it was run: (§1)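 For binding z-scores, the reference was random background probes on custom Agilent 4×180K protein-binding microarrays. These arrays were incubated 1 h with ligand-free nuclear receptor dimers in PBS pH 7.4, 2% milk, 0.02% Triton X-100, 1 mM DTT, 0.2 mg/mL BSA and 0.4 mg/ml salmon testes DNA. Fluorescence was scanned after antibody detection of each partner (one per run) and regression-normalized.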

[2] = test system: LXRa:RXRa (NR concentration 270 nM, RXRa partner concentration 90 nM)
How it was run: as §1

[3] = test system: LXRa homodimer (NR concentration 270 nM)
How it was run: as §1

[4] = test system: LXRb:RXRa (NR concentration 270 nM, RXRa partner concentration 90 nM)
How it was run: as §1

[5] = test system: LXRb homodimer (NR concentration 270 nM)
How it was run: as §1

[6] = test system: PPARa:RXRa (NR concentration 270 nM, RXRa partner concentration 90 nM)
How it was run: as §1

[7] = test system: PPARg:RXRa (NR concentration 180 nM, RXRa partner concentration 90 nM)
How it was run: as §1

[8] = test system: PPARg:RXRa 270nM:90nM, anti-RXR (NR concentration 270 nM, RXRa partner concentration 90 nM)
How it was run: as §1

[9] = test system: PPARg:RXRa 30nM:10nM, anti-RXR (NR concentration 30 nM, RXRa partner concentration 10 nM)
How it was run: as §1

[10] = test system: PPARg:RXRa 90nM:30nM, anti-RXR (NR concentration 90 nM, RXRa partner concentration 30 nM)
How it was run: as §1

Row | Sequence | PBM binding z-score [1] | PBM binding z-score [2] | PBM binding z-score [3] | PBM binding z-score [4] | PBM binding z-score [5] | PBM binding z-score [6] | PBM binding z-score [7] | PBM binding z-score [8] | PBM binding z-score [9] | PBM binding z-score [10]
1 | TCTATTAGTTGAAGCGCAACCGACGAGTCCGTTT | 0.428 | 0.488 | -0.0421 | 0.375 | 0.082 | 0.55 | -0.192 | 1.85 | 3.58 | 2.67
2 | CGAACGAGGGCATGAGTTGATAGTAAATGCCGAT | 0.719 | 0.489 | -0.433 | 0.273 | -0.709 | 1.27 | 1.45 | 1.26 | 0.122 | 0.578
3 | CGAACTAGGTAATCCAGGACAGTGAATACATTGA | -0.0818 | -0.39 | -0.012 | -0.349 | -0.454 | 1.23 | 1.56 | 0.982 | 0.536 | 0.507
4 | AATACAAGGTCACTAGGCCAGAGTAGGTACGAAT | 7.35 | 6.14 | 4.32 | 4.79 | 2.19 | 6.29 | 8.24 | 6.63 | 3.8 | 6.05
5 | GCTAGTTAGTCAGTAAAAGGTCACACACCGGTCG | 3.12 | 4.12 | 4.46 | 3.91 | 0.32 | 4.56 | 3.96 | 5.48 | 3.89 | 5.04
6 | AGGACGAGGGCACGCTGAGTTGATAGCAGAGTAG | 0.954 | 0.423 | -0.584 | 0.138 | -1.02 | 1.45 | 1.2 | 0.43 | -0.0581 | 0.384
7 | ATCTCTAGGTAAGAGTTCAGTGAATCCCGAGGAT | 0.291 | 1.13 | 0.982 | 0.873 | 0.69 | 3.22 | 5.23 | 6.11 | 4.98 | 6.44
8 | CGTCCAAGGTCAAACGTCAGTGAAGAGATGACGG | 7.81 | 5.85 | 1.39 | 4.54 | 1.77 | 6.06 | 5.95 | 6.15 | 3.64 | 5.2
9 | GCTTACGGGTCAAAGGCTATAGCATGAATAGAAT | 5.51 | 3.89 | 0.00427 | 3.82 | 0.0561 | 6.01 | 7.81 | 6.86 | 5.03 | 6.55
10 | AGAATGAGGTTATTAAGGTCAGGGAATTGCGGTC | 4.55 | 4.8 | 3.44 | 3.59 | 0.546 | 4.4 | 3.54 | 4.22 | 1.62 | 3.18
11 | AATACAGGGTCACTAGGCCAGAGTCGGTACGAAT | 6.27 | 4.74 | 0.695 | 3.82 | 0.88 | 5.61 | 8.1 | 6.36 | 3.03 | 5.2
12 | CATTACGGGTCACGAGGTTATAGCACGACGAGCG | 7.14 | 6.04 | 2.06 | 4.56 | 1 | 6.33 | 8.49 | 7.3 | 4.45 | 6.59
